# Experimental data reported in PubChem BioAssay (Tox21).
# Inconclusive results are not listed. Values without a mark were called inactive. Active and inactive are the calls of the source. The call rests on the fitted dose curve; in most records, active means well fitted cell-killing curve with a large enough effect in the repeat runs; inconclusive means weak or mixed curves, or effect the other way; inactive means flat fitted curve, though single readings scatter.
# Assay: cAMP Responsive Elements (CRE) small molecule antagonists, cell-based qHTS assay: qHTS cell viability counter screen (AID 2060913); further: nearly all actives have a fitted effect of over 40% in size
# Conditions: CRE-bla HEK293T viability, CellTiter-Glo luminescence, 5 h; series mostly up to 92.4 µM; viability change, negative = cytotoxic: at the top concentration
# Summary of the method: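 CRE-bla HEK293T cells were seeded in assay medium with 10% dialyzed FBS, incubated 18 hrs at 37 C, then exposed to compounds plus 0.25 uM final NKH477 for 3 hrs. Viability was read by CellTiter-Glo luminescence after 30 min, in the same wells.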
# On the % scale 0 is the no-effect control and ±100 the full control effect; potency means the concentration at half of the fitted maximal effect.
SMILES,"viability change, negative = cytotoxic",Potency
O=P(O)(O)Oc1ccccc1,10.9%,
C[C@@H]1C[C@H]2[C@@H]3CCC4=CC(=O)C=C[C@]4(C)[C@@]3(F)[C@@H](O)C[C@]2(C)[C@@]1(O)C(=O)COC(=O)c1ccncc1,0.591% [at 42.5 µM],
Cc1ccccc1C(=O)Nc1ccc(C(=O)N2CCCC(N(C)C)c3ccccc32)cc1 (stereo not given),5.66% [at 42.5 µM],
O=C(/C=C/c1ccc([N+](=O)[O-])cc1)c1ccccc1,3.55%,
O=C(O)CN(CCCN(CC(=O)O)CC(=O)O)CC(=O)O,0.188% [at 18.9 µM],
C=C(C)c1cccc(C(=C)C)c1,3.32%,
CCOB(OCC)OCC,-15.5%,
Cc1cc(N)no1,-9.98%,
CC(C)Nc1ccc(NC(C)C)c2c1C(=O)c1ccccc1C2=O,-0.25% [at 42.5 µM],
CCCCOCCOC(=O)COc1ccc(Cl)cc1Cl,0.706%,
O=C1c2ccccc2C(=O)c2c1ccc(O)c2O,3.63% [at 42.5 µM],
O=S(=O)(O)c1ccc2c(N=Nc3ccc(S(=O)(=O)O)c4ccccc34)c(O)c(S(=O)(=O)O)cc2c1,7.11% [at 8.39 µM],
CC/C=C\CCOC(=O)C(C)C,-6.04%,
COc1ccc2nc(N)sc2c1,,inactive
CC1=CC(=O)NS(=O)(=O)O1,,inactive
Nc1ccc(N=Nc2ccccc2)c(N)n1,,inactive
CC1=C(CC(=O)O)c2cc(F)ccc2/C1=C\c1ccc(S(C)=O)cc1 (stereo not given),,inactive
C[Si]1(C)O[Si](C)(C)O[Si](C)(C)O1,2.51%,
NC(=O)Nc1ccccc1,1.16%,
CC(C)(C)c1cc(C(C)(C)C)c(O)c(C(C)(C)C)c1,,inactive

SMILES,"viability change, negative = cytotoxic",Potency
COC(=O)Nc1ccc(Cl)c(Cl)c1,-10.1%,
CSc1ccc2c(c1)N(CCC1CCCCN1C)c1ccccc1S2 (stereo not given),,60.9 µM (active)
CC(C)OC(=O)c1ccccc1,-7.8%,
CC1CCc2nccnc21 (stereo not given),1.2%,
CCOC(=O)C(C)Oc1ccc(Oc2cnc3cc(Cl)ccc3n2)cc1 (stereo not given),,inactive
COCCOC(=O)C1=C(C)NC(C)=C(C(=O)OC(C)C)C1c1cccc([N+](=O)[O-])c1 (stereo not given),6.33% [at 42.5 µM],
CCO[Si](OCC)(OCC)OCC,-10.1%,
CC(C)COC(=O)c1ccccc1O,19.9%,
CCc1ccc(C)cc1,-1.38%,
CCOC(=O)COc1ccc2c(C)c(CCN(CC)CC)c(=O)oc2c1Cl,3.85% [at 42.5 µM],
CCO[Si](C)(CCCOCC1CO1)OCC (stereo not given),2.5%,
NC(=O)N(O)[C@@H]1C=C[C@H](Oc2cccc(Oc3ccc(F)cc3)c2)C1,1.73%,
CCCCC/C(=C\c1ccccc1)CO,-16%,
Cc1cc2c(cc1CC(=O)c1sccc1S(=O)(=O)Nc1onc(C)c1Cl)OCO2,-0.721% [at 42.5 µM],
COc1ccc(NC(C)=O)cc1,3.3%,
CC(C)=CCC/C(C)=C/C#N,0.815%,
CCCC[P+](CCCC)(CCCC)CCCC,,inactive
CC(C)(O)c1ccc(C(C)(C)O)cc1,16.4%,
CC(C)c1ccccc1N,11.1%,
O=C1NC(=O)c2cccc3cccc1c23,0.917%,

# Assay: cAMP Responsive Elements (CRE) small molecule agonists, cell-based qHTS assay: qHTS cell viability counter screen (AID 2060914); further: nearly all actives have a fitted effect of over 50% in size
# Conditions: CRE-bla HEK293T viability, CellTiter-Glo luminescence, 5 h; series mostly up to 92.4 µM; activity change, negative = cytotoxicity: at the top concentration
# Summary of the method: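 Cytotoxicity was measured as ATP luminescence (CellTiter-Glo, 30 min at room temperature) in the same wells as the CRE-bla FRET read-out. HEK293T CRE-bla cells had 3 h compound exposure at 37C/5% CO2.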
SMILES,"activity change, negative = cytotoxicity",Potency
O=P(O)(O)Oc1ccccc1,-1.63%,
C[C@@H]1C[C@H]2[C@@H]3CCC4=CC(=O)C=C[C@]4(C)[C@@]3(F)[C@@H](O)C[C@]2(C)[C@@]1(O)C(=O)COC(=O)c1ccncc1,6.07% [at 42.5 µM],
Cc1ccccc1C(=O)Nc1ccc(C(=O)N2CCCC(N(C)C)c3ccccc32)cc1 (stereo not given),13.3% [at 42.5 µM],
O=C(/C=C/c1ccc([N+](=O)[O-])cc1)c1ccccc1,3.92%,
O=C(O)CN(CCCN(CC(=O)O)CC(=O)O)CC(=O)O,-8.11% [at 18.9 µM],
C=C(C)c1cccc(C(=C)C)c1,-2.6%,
CCOB(OCC)OCC,1.65%,
Cc1cc(N)no1,0.444%,
CC(C)Nc1ccc(NC(C)C)c2c1C(=O)c1ccccc1C2=O,-8.23% [at 42.5 µM],
CCCCOCCOC(=O)COc1ccc(Cl)cc1Cl,2.58%,
O=C1c2ccccc2C(=O)c2c1ccc(O)c2O,13.1% [at 42.5 µM],
O=S(=O)(O)c1ccc2c(N=Nc3ccc(S(=O)(=O)O)c4ccccc34)c(O)c(S(=O)(=O)O)cc2c1,0.372% [at 8.39 µM],
CC/C=C\CCOC(=O)C(C)C,1.65%,
COc1ccc2nc(N)sc2c1,,inactive
CC1=CC(=O)NS(=O)(=O)O1,,inactive
Nc1ccc(N=Nc2ccccc2)c(N)n1,,inactive
CC1=C(CC(=O)O)c2cc(F)ccc2/C1=C\c1ccc(S(C)=O)cc1 (stereo not given),8.2% [at 42.5 µM],
C[Si]1(C)O[Si](C)(C)O[Si](C)(C)O1,11.9%,
NC(=O)Nc1ccccc1,-3.51%,
CC(C)(C)c1cc(C(C)(C)C)c(O)c(C(C)(C)C)c1,,inactive

SMILES,"activity change, negative = cytotoxicity",Potency
COC(=O)Nc1ccc(Cl)c(Cl)c1,-27.7%,
CSc1ccc2c(c1)N(CCC1CCCCN1C)c1ccccc1S2 (stereo not given),,60.9 µM (active)
CC(C)OC(=O)c1ccccc1,-2.18%,
CC1CCc2nccnc21 (stereo not given),0.0698%,
CCOC(=O)C(C)Oc1ccc(Oc2cnc3cc(Cl)ccc3n2)cc1 (stereo not given),,inactive
COCCOC(=O)C1=C(C)NC(C)=C(C(=O)OC(C)C)C1c1cccc([N+](=O)[O-])c1 (stereo not given),0.536% [at 42.5 µM],
CCO[Si](OCC)(OCC)OCC,-7.07%,
CC(C)COC(=O)c1ccccc1O,15.2%,
CCc1ccc(C)cc1,5.28%,
CCOC(=O)COc1ccc2c(C)c(CCN(CC)CC)c(=O)oc2c1Cl,-9.79% [at 42.5 µM],
CCO[Si](C)(CCCOCC1CO1)OCC (stereo not given),4.1%,
NC(=O)N(O)[C@@H]1C=C[C@H](Oc2cccc(Oc3ccc(F)cc3)c2)C1,12.5%,
CCCCC/C(=C\c1ccccc1)CO,-19.2%,
Cc1cc2c(cc1CC(=O)c1sccc1S(=O)(=O)Nc1onc(C)c1Cl)OCO2,-0.764% [at 42.5 µM],
COc1ccc(NC(C)=O)cc1,-5.93%,
CC(C)=CCC/C(C)=C/C#N,22.2%,
CCCC[P+](CCCC)(CCCC)CCCC,,inactive
CC(C)(O)c1ccc(C(C)(C)O)cc1,10.1%,
CC(C)c1ccccc1N,0.0392%,
O=C1NC(=O)c2cccc3cccc1c23,0.528%,
